This note sets out measurements from the OligoGym collection.
Note: reference of the scale not given here.

For one assay, the target named is IFT52. Description: pooled miR-30 sensor sort-seq; sequence = guide strand. The settings on record: shRNA.
Consider TTAATATTGGTGTCAAATCTGG, for which the sensor-assay potency score (higher = more potent) is -0.514.

TTCATGTTTCACATTTAGCTGC registered a sensor-assay potency score (higher = more potent) of -0.162. TGAATCTTCCAATTACTCCGAA came in with a sensor-assay potency score (higher = more potent) of 0.152.

Another assay addresses IGFBP3. Described as above. The settings on record: shRNA.
TTTAGCATGCCCTTTCTTGATG: the sensor-assay potency score (higher = more potent) was -1.17. Sequence TCGTAGTCAACTTTGTAGCGCT gave a sensor-assay potency score (higher = more potent) of -0.259. Same read-out and setting: the same measure for TATCTGTGCTCTGAGACTCGTA: -0.405; for TTTCTTGATGATGATTATCTTT: -1.

With TTCTTGATGATGATTATCTTTG, the sensor-assay potency score (higher = more potent) was -1.16. Regarding TAGCATTTCCTGGAGCTGGCGG, the sensor-assay potency score (higher = more potent) is -0.626. For the sequence TTGATGATGATTATCTTTGAAT, the sensor-assay potency score (higher = more potent) was -0.974. On the same count and under the same terms, as for ATCTGTGCTCTGAGACTCGTAG, the figure is -0.551; as for TTTCTTATAAAATCCCTTCTTG, -0.488.

The sequence TAGTCAACTTTGTAGCGCTGGC registered a sensor-assay potency score (higher = more potent) of -0.23. Still for that read-out and setting: as for TATCTTTGAATGGAGGGGGTGG, the figure is -0.842. The sequence TACTTATCCACACACCAGCAGA returned a sensor-assay potency score (higher = more potent) of -1.2.

Another assay has as its target IGFBP7. The assay is described as above. Conditions: shRNA.
In the case of TATAACTAAAGTGTTAGTGGAT, the sensor-assay potency score (higher = more potent) came out at 0.0715. The same measure, in the same setting: the same measure for TCCATGACTACTTTTAACCATG: -1.58; for TGTCCTTTGAACTCCATAGTGA: -0.0168; for TTTATTTTGTATTTCTCTGTGT: 0.392.

On to TTATTTTGTATTTCTCTGTGTA, for which the sensor-assay potency score (higher = more potent) amounted to 0.738. Still for that read-out and setting: the same measure for TATTTCTCTGTGTAAAACCAGT: -0.876; for TAGAGGAGATACCAGCACCCAG: -1.77. In the case of TAGTCTTGATGTGTGATCTTTA, the sensor-assay potency score (higher = more potent) is -0.24. The same measure, in the same setting: the same measure for ATATTCTCCAGCATCTTCCTTA: 0.0623; for TTGCACACGCACACGCCGCTTA: -0.533; for TTTTTGCTGATGCTGAAGCCTG: -1.34.

With TATGGAAGGACCTTGCTCGCAG, the sensor-assay potency score (higher = more potent) came out at 0.0924.

Another assay deals with IGLL1. Described as above. Conditions: shRNA.
As to TGCAGCTGTTGGGCGCAGCAGG, the sensor-assay potency score (higher = more potent) was -1.51. Still for that read-out and setting: the same measure for TGGACCGGCTGCTTCCTCCAGG: -1.11; for TCAGGTAGCTGCTGGCCGCGTA: -0.554.

Sequence TACCACGGCCAGACCCAGCAGC came in with a sensor-assay potency score (higher = more potent) of -0.916.

Consider TTGTTGTTGCTCTGTTTGGAGG, for which the sensor-assay potency score (higher = more potent) was -1.19.

For TACTTGTTGTTGCTCTGTTTGG, the sensor-assay potency score (higher = more potent) was -0.977.

Regarding TCACCGTCAAGATTCCCGGATA, the sensor-assay potency score (higher = more potent) is -1.01.

On to TTGGGCTGACTTAAAACGGTGA, for which the sensor-assay potency score (higher = more potent) was -0.209. Still for that read-out and setting: the same measure for AGACACACCAGTGTAGCCTTGT: -0.487; for TGAGACACACCAGTGTAGCCTT: 0.221; for TGCTCTGCGATGCAGCTGTTGG: -1.49. TAGCCTTGTTGGCTTGGAGCTC displayed a sensor-assay potency score (higher = more potent) of -0.995.
